# Measurements: PubChem BioAssay (NCATS)
# Results filed as inconclusive are left out. A number with no mark means an inactive call. Active and inactive are the calls of the source. Calls come from the whole dose curve; as a rule, active = well fitted inhibition curve with a large enough effect; inconclusive = small, poorly fitted or top-dose-only effect; inactive = flat fitted curve, though single readings scatter.
# Target: Glutathione peroxidase 1 (Homo sapiens) (UniProt P07203)
# Test: Primary qHTS Assay for Inhibitors of Recombinant Selenoprotein Glutathione Peroxidase 1 (GPX1) (AID 1845191)
# Details: recombinant GPX1, GR-coupled NADPH fluorescence, 15 min; series mostly up to 48.8 µM; activity, negative = inhibition: at the top concentration
# Procedure, shortened: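 GPX1 10 nM, GR 100 nM, GSH 1 mM, NADPH 0.5 mM, CHP 0.5 mM (final). 30-min cpd preincubation, RT. Ex340/Em450 read t=0, t=15 min.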
# % is set by controls: 0 for no effect and ±100 for the full control effect; potency is the fitted concentration of half-maximal effect.
# Note: nearly all actives have a fitted effect of over 65% in size.
# Glutathione peroxidase 1 (Homo sapiens), sequence (P07203 whole entry, looked up): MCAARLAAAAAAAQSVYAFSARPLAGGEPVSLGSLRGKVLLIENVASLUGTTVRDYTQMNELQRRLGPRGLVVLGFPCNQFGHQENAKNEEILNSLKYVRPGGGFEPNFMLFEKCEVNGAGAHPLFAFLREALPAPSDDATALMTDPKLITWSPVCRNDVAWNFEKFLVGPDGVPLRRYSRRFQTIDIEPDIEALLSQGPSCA
Structure (SMILES),"activity, negative = inhibition",Potency,outcome
CCOC(=O)c1ccccc1O,-11.6%,,
NS(=O)(=O)C#Cc1ccccc1,,inactive,
CCCCCCCCCCCCCCCC(=O)OC(CC(=O)O)C[N+](C)(C)C (stereo not given),0.914%,,
CO[C@@]1(NC(=O)Cc2cccs2)C(=O)N2C(C(=O)O)=C(COC(N)=O)CS[C@@H]21,,6.4 µM (active),
CN(C)CCn1nnnc1SCC1=C(C(=O)O)N2C(=O)[C@@H](NC(=O)Cc3csc(N)n3)[C@H]2SC1,,4.53 µM (active),
c1ccc2sc(SSc3nc4ccccc4s3)nc2c1,-8.09% [at 27.7 µM],,
O=C(O)[C@H](O)[C@@H](O)[C@H](O)[C@H](O)CO,-10.2%,,
COc1cc2c3cc1Oc1cc(ccc1O)C[C@@H]1c4c(cc(OC)c(O)c4Oc4ccc(cc4)C[C@@H]3N(C)CC2)CC[N+]1(C)C,4.55%,,
O=c1[nH]c2ccccc2n1CCCN1CCN(C(c2ccccc2)c2ccccc2)CC1,-12.5%,,
CC[C@H]1OC(=O)[C@H](C)[C@@H](O[C@H]2C[C@@](C)(OC)[C@@H](O)[C@H](C)O2)[C@H](C)[C@@H](O[C@@H]2O[C@H](C)C[C@H](N(C)C)[C@H]2O)[C@](C)(O)C[C@@H](C)C(=O)[C@H](C)[C@@H](O)[C@]1(C)O,,,inactive [at 27.7 µM]
C=C[C@@H]1CN2CC[C@@H]1C[C@H]2[C@H](O)c1ccnc2ccc(OC)cc12,,,inactive
O=C(O)c1ccccc1Nc1cccc(C(F)(F)F)c1,,,inactive
c1ccc(-c2ccccn2)nc1,,,inactive
C#C[C@]1(O)CC[C@H]2[C@@H]3CCc4cc(O)ccc4[C@H]3CC[C@@]21C,,inactive,
O=C(O)/C=C\C(=O)O,4.36%,,
CCCCCCCCc1ccc(-c2ccc(C(=O)O)cc2)cc1,4.65%,,
Nc1ncnc2c1ncn2[C@@H]1O[C@H](COP(=O)(O)CP(=O)(O)OP(=O)(O)O)[C@@H](O)[C@H]1O,2.5%,,
CN=c1nc(-c2ccccc2)n(-c2ccccc2)s1,-15.4%,,
N.N.O=C(O)C1(C(=O)O)CCC1.[Pt],0.886%,,

Structure (SMILES),"activity, negative = inhibition",Potency,outcome
CCCOC(=O)c1ccc(O)cc1,-11%,,
Cc1cc(NC2CCCCC2)nc(-n2nc(C)cc2C)n1,,,inactive
NC(=O)C(c1ccccc1)(c1ccccc1)[C@@H]1CCN(CCc2ccc3c(c2)CCO3)C1,,,inactive
N[C@@H](CC(=O)O)C(=O)O,,inactive,
COCCOc1cc2ncnc(Cl)c2cc1OCCOC,,,inactive
O=C1CN(/N=C/c2ccc([N+](=O)[O-])o2)C(=O)N1,,,inactive
O=C(OCc1ccccc1)c1ccccc1,-19.7%,,
CC(C)NCC(O)COc1cccc2ccccc12 (stereo not given),-30.7%,,
NC(=S)c1ccc[n+]([C@@H]2O[C@@H](COP(=O)([O-])OP(=O)(O)OC[C@H]3O[C@@H](n4cnc5c(N)ncnc54)[C@H](OP(=O)(O)O)[C@@H]3O)C(O)C2O)c1 (stereo not given in full),,,inactive
Cc1ccc(C(=O)c2ccc(CC(=O)O)n2C)cc1,-17%,,
CCCCCCCCCCCCOCCO,-9.19%,,
Cc1c(C(=O)O)c(O)cc2c1C(=O)c1c(O)c([C@@H]3O[C@H](CO)[C@@H](O)[C@H](O)[C@H]3O)c(O)c(O)c1C2=O,-3.77%,,
C=C[C@H]1CN2CC[C@@H]1C[C@@H]2[C@@H](O)c1ccnc2ccc(OC)cc12,,,inactive
Nc1c(CC(=O)O)cccc1C(=O)c1ccc(Br)cc1,,,inactive
N#C/C(=C\c1ccc(O)c(O)c1)C(=O)NCc1ccccc1,-14.7%,,
Cc1cn([C@H]2CC(N=[N+]=[N-])[C@@H](CO)O2)c(=O)[nH]c1=O (stereo not given in full),-17%,,
Cn1ncc(S(=O)(=O)Cc2ccccc2)c(Br)c1=O,-29.5%,,
c1ccc2sc(SN3CCOCC3)nc2c1,,20.2 µM (active),
CSc1nc(N)c2ncn([C@@H]3O[C@H](COP(=O)(O)OP(=O)(O)OP(=O)(O)O)[C@@H](O)[C@H]3O)c2n1,,,inactive

# Target: Phospholipid hydroperoxide glutathione peroxidase GPX4 (Homo sapiens) (UniProt P36969)
# Sequence (P36969 whole entry, looked up): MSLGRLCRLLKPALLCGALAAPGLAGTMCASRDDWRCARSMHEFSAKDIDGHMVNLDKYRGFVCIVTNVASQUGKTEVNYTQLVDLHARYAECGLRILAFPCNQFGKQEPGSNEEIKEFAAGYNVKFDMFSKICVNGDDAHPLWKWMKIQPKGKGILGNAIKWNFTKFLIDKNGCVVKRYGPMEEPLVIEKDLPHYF
# Test: Primary qHTS Assay for Inhibitors of Recombinant Selenoprotein Glutathione Peroxidase 4 (GPX4) (AID 1845192)
# Details: recombinant GPX4, GR-coupled NADPH fluorescence, 15 min; series mostly up to 50 µM; activity change, negative = inhibition: at the top concentration
# Procedure, shortened: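 qHTS, GR-coupled: GPX4 200 nM + cpd 30 min RT → GSH 1 mM, NADPH 0.5 mM, GR 100 nM → CHP 0.5 mM start; fluor 340/450 at t0 and t15 min; no-enzyme wells as control.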
Structure (SMILES),"activity change, negative = inhibition",outcome,Potency
CCOC(=O)c1ccccc1O,3.3%,,
NS(=O)(=O)C#Cc1ccccc1,,inactive,
CCCCCCCCCCCCCCCC(=O)OC(CC(=O)O)C[N+](C)(C)C (stereo not given),,inactive,
CO[C@@]1(NC(=O)Cc2cccs2)C(=O)N2C(C(=O)O)=C(COC(N)=O)CS[C@@H]21,,inactive,
CN(C)CCn1nnnc1SCC1=C(C(=O)O)N2C(=O)[C@@H](NC(=O)Cc3csc(N)n3)[C@H]2SC1,,,12.6 µM (active)
c1ccc2sc(SSc3nc4ccccc4s3)nc2c1,-1.67% [at 27.8 µM],,
COc1cc2c3cc1Oc1cc(ccc1O)C[C@@H]1c4c(cc(OC)c(O)c4Oc4ccc(cc4)C[C@@H]3N(C)CC2)CC[N+]1(C)C,,inactive,
O=c1[nH]c2ccccc2n1CCCN1CCN(C(c2ccccc2)c2ccccc2)CC1,,inactive,
CC[C@H]1OC(=O)[C@H](C)[C@@H](O[C@H]2C[C@@](C)(OC)[C@@H](O)[C@H](C)O2)[C@H](C)[C@@H](O[C@@H]2O[C@H](C)C[C@H](N(C)C)[C@H]2O)[C@](C)(O)C[C@@H](C)C(=O)[C@H](C)[C@@H](O)[C@]1(C)O,3.59% [at 27.8 µM],,
C=C[C@@H]1CN2CC[C@@H]1C[C@H]2[C@H](O)c1ccnc2ccc(OC)cc12,,inactive,
O=C(O)c1ccccc1Nc1cccc(C(F)(F)F)c1,,inactive,
c1ccc(-c2ccccn2)nc1,,inactive,
C#C[C@]1(O)CC[C@H]2[C@@H]3CCc4cc(O)ccc4[C@H]3CC[C@@]21C,,,inactive
O=C(O)/C=C\C(=O)O,3.73%,,
CCCCCCCCc1ccc(-c2ccc(C(=O)O)cc2)cc1,,inactive,
Nc1ncnc2c1ncn2[C@@H]1O[C@H](COP(=O)(O)CP(=O)(O)OP(=O)(O)O)[C@@H](O)[C@H]1O,,inactive,
CN=c1nc(-c2ccccc2)n(-c2ccccc2)s1,,inactive,
N.N.O=C(O)C1(C(=O)O)CCC1.[Pt],,,22.7 µM (active)
CCCOC(=O)c1ccc(O)cc1,-14.5%,,

Structure (SMILES),"activity change, negative = inhibition",outcome,Potency
Cc1cc(NC2CCCCC2)nc(-n2nc(C)cc2C)n1,,inactive,
NC(=O)C(c1ccccc1)(c1ccccc1)[C@@H]1CCN(CCc2ccc3c(c2)CCO3)C1,,inactive,
N[C@@H](CC(=O)O)C(=O)O,,,inactive
COCCOc1cc2ncnc(Cl)c2cc1OCCOC,1.78%,,
O=C1CN(/N=C/c2ccc([N+](=O)[O-])o2)C(=O)N1,,inactive,
O=C(OCc1ccccc1)c1ccccc1,2.01%,,
CC(C)NCC(O)COc1cccc2ccccc12 (stereo not given),-16%,,
NC(=S)c1ccc[n+]([C@@H]2O[C@@H](COP(=O)([O-])OP(=O)(O)OC[C@H]3O[C@@H](n4cnc5c(N)ncnc54)[C@H](OP(=O)(O)O)[C@@H]3O)C(O)C2O)c1 (stereo not given in full),2.27%,,
Cc1ccc(C(=O)c2ccc(CC(=O)O)n2C)cc1,-11.9%,,
CCCCCCCCCCCCOCCO,-13.8%,,
Cc1c(C(=O)O)c(O)cc2c1C(=O)c1c(O)c([C@@H]3O[C@H](CO)[C@@H](O)[C@H](O)[C@H]3O)c(O)c(O)c1C2=O,-5.31%,,
C=C[C@H]1CN2CC[C@@H]1C[C@@H]2[C@@H](O)c1ccnc2ccc(OC)cc12,,inactive,
Nc1c(CC(=O)O)cccc1C(=O)c1ccc(Br)cc1,,inactive,
N#C/C(=C\c1ccc(O)c(O)c1)C(=O)NCc1ccccc1,-18.2%,,
Cc1cn([C@H]2CC(N=[N+]=[N-])[C@@H](CO)O2)c(=O)[nH]c1=O (stereo not given in full),-12.2%,,
Cn1ncc(S(=O)(=O)Cc2ccccc2)c(Br)c1=O,-17.2%,,
c1ccc2sc(SN3CCOCC3)nc2c1,1.46%,,
CSc1nc(N)c2ncn([C@@H]3O[C@H](COP(=O)(O)OP(=O)(O)OP(=O)(O)O)[C@@H](O)[C@H]3O)c2n1,,inactive,
